KCNH2 3.1 inh – KCNH2 3.1 (human) potassium channel inhibition. U2OS KCNH2 3.1, thallium flux FluxOr; active compounds read low. AID 720553. 0.95% of 340,000 active. activity change, % (tested at about 1.8 µM);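 active = maximum activity change below -70%; inconclusive = maximum activity change from -70% to -50%; inactive = maximum activity change above -50%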;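 note: thallium influx rate constant from kinetic fluorescence after stimulation buffer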
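Thallium flux via FluxOr fluorescence (Red40 quencher, 45 min loading) in U2OS cells virally expressing the KCNH2 3.1 isoform (1.77 x 10^8 /mL virus, overnight at 37 C). Rate constants from 2-min kinetic reads post-stimulation, normalised to positive and negative controls.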
RXFP1 agonist – activates the human relaxin receptor RXFP1; HEK293T-RXFP1 cAMP TR-FRET, 30 min; response scale: percent of porcine relaxin response, buffer zero; 0.3% of 370,000 active; Q9HBX9; Potency, µM (series often up to 57.5 µM), hits mostly activators; active = well fitted activation curve with a large enough effect; inconclusive = small, poorly fitted or top-dose-only effect; note: nearly all actives have a fitted effect of over 60% in size
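HEK293 cells stably expressing RXFP1, treated 30 min at 37C with compounds plus PDE4 inhibitor Ro 20174; cAMP measured by HTRF TR-FRET. Normalized to buffer and 29 nM porcine relaxin; EC50 by Hill fit.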
RXFP1 antag – RXFP1 (human) relaxin receptor antagonism; Q9HBX9; HEK293-RXFP1, relaxin-stimulated cAMP HTRF, 30 min; active compounds read low; activity change, negative = inhibition, % at 57.5 µM; 0.59% of 350,000 active;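 active = activity change of -60% or lower, but not beyond a set lower limit; inconclusive = change between -60% and -40%, or beyond the set limit; inactive = change above -40%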
pAkt inh – blocks phosphorylation of Akt; Neuro2A IGF-stimulated pAkt S473 HTRF, 20 min; active compounds read low; activity change, % for hits at 50 µM; 0.32% of 360,000 active; in the data active = activity change below about -80%; inconclusive = mostly about -51% to -80%
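Single-point screen (50 µM final compound) in Neuro2A cells stimulated 20 min with 6 nM IGF at 37 deg C. After lysis, Ser473-phosphorylated Akt read by HTRF (ex 330 nm, em 615/665 nm) as the 665/615 ratio.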
KCNH2 WT inh – KCNH2 (human, wildtype) channel inhibition | Q12809 | U2OS, BacMam KCNH2, thallium flux FluxOr; active compounds read low | activity change, % at 1.84 µM | 0.37% of 340,000 active | AID 720551;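 active = maximum activity change below -70%; inconclusive = maximum activity change between -70% and -50%; inactive = maximum activity change above -50%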
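U2OS cells were transduced with wild-type KCNH2 virus (2.03 x 10^8 / mL) for 4 h at room temperature, then cultured overnight at 37 C. Thallium flux was read with FluxOr dye. Rate constants were normalized to DMSO controls.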
Of the large screens only hits and unclear results are named; the others gave an inactive call. Hits are enriched below; roughly 1.7% of the tested compounds scored in any of these assays.

Cc1ccc(CNC(=O)CS(=O)Cc2nc(-c3ccccc3Cl)oc2C)cc1 (stereo not drawn)	none (no result: pAkt inh)
CN1CCN(c2ccc(Cl)cc2NC(=O)/C=C/c2cccc(F)c2)CC1	KCNH2 3.1 inh -70.3, KCNH2 WT inh inconclusive
O=C(OCc1nnc(-c2ccc(Cl)cc2)o1)c1ccncc1	none
COc1ccc(C(=O)C2CCCN(Cc3cccn3-c3ccccn3)C2)cc1F (stereo not drawn)	KCNH2 3.1 inh -93, KCNH2 WT inh -96
CCc1cc(=O)oc2cc(OCC(=O)NCCCn3ccnc3)ccc12	none
O=C(N[C@@H](Cc1c[nH]c2ccccc12)C(=O)O)C1CCN(S(=O)(=O)c2ccc(Cl)cc2)CC1	none
Cc1cnc(C(=O)N(c2ccc(N3CCOCC3)cc2)C2C(=O)Nc3ccccc3N=C2c2ccc3c(c2)OCO3)cn1 (stereo not drawn)	none (no result: KCNH2 3.1 inh, RXFP1 agonist, RXFP1 antag, KCNH2 WT inh)
O=[N+]([O-])c1ccc(OCC(O)CN2CCN(c3ccccc3F)CC2)cc1 (stereo not drawn)	KCNH2 3.1 inh -97.1, KCNH2 WT inh -76.5
CCOc1ccc(NC(=O)Cn2nnc(-c3ccccc3NC(=O)C3CC3)n2)cc1	pAkt inh -126.1%
COc1ccc(S(=O)(=O)N(C)CC(=O)N2CCCCCC2)cc1	none
O=C(Nc1cc(C(F)(F)F)ccc1N1CCOCC1)c1cccnc1Cl	pAkt inh -111%
CC(C)(C)c1ccc(C(=O)/C(C#N)=C/c2cccs2)cc1	RXFP1 antag -87
CCc1c(C)nc(SCC(=O)N2CCN(c3ccccc3)CC2)[nH]c1=O	KCNH2 WT inh -79 (no result: KCNH2 3.1 inh)
O=C(/C=C/c1cccc(Cl)c1)c1nc2ccccc2[nH]1	RXFP1 antag -82
CC(C)(C)N1C(=O)[C@H]2[C@@H](c3ccc(Br)cc3)N3C(=O)N(c4cccc(F)c4)C(=O)[C@@]3(Cc3ccccc3)[C@H]2C1=O	none (no result: RXFP1 antag)
CN1CCCN(C2C3CC4CC(C3)CC2C4)CC1 (stereo not drawn)	pAkt inh -120.9%
Cc1cc2n(n1)C(c1sccc1C)Nc1ccccc1-2 (stereo not drawn)	none
CCC(C)[C@H]1CNCCN1CC1(c2ccccc2)CC1 (stereo partly drawn)	none (no result: RXFP1 antag)
CCCOc1cccc(-c2nn(-c3ccccc3)cc2/C=C(\C#N)C(=O)NCCCn2ccnc2)c1	KCNH2 WT inh -187 (no result: RXFP1 antag)
CNc1ccccc1C(C)(C)c1cc(-c2ccco2)n[nH]1	none
O=C(Cn1cnc2ccccc2c1=O)Nc1nc2ccccc2s1	KCNH2 3.1 inh -97, RXFP1 agonist inconclusive
CCCC(=O)N(CCN1CCOCC1)c1nc2c(C)ccc(C)c2s1	KCNH2 3.1 inh -84.8, RXFP1 antag inconclusive
O=C1c2ccccc2C(=O)C1c1ccnc2ccccc12	pAkt inh -122.4%
COCCn1c(SCC(=O)NCc2ccc3c(c2)OCO3)nnc1C(C)C	none
S=c1[nH]ncn1/N=C/c1ccccc1	none
CC1CCCC(NC(=O)CN2C(=O)COc3ccccc32)C1C (stereo not drawn)	none
O=C(NCc1ccco1)c1cc(NS(=O)(=O)c2cccc([N+](=O)[O-])c2)ccc1O	KCNH2 3.1 inh -198.1, KCNH2 WT inh -152.1
OC1(c2ccc(Cl)c(Cl)c2)C[n+]2ccccc2N1Cc1ccccc1 (stereo not drawn)	RXFP1 antag -69
CC(C)c1ccc(/C=C2\SC(=O)N(CC(=O)NC3CCS(=O)(=O)C3)C2=O)cc1 (stereo not drawn)	none
O=C(Cn1cccc1C(=O)c1ccccc1)NCCCc1ccccc1	none
CNCCCOc1ccc(Cl)cc1C(C)(C)C	RXFP1 antag -85.2
O=C(O)Cc1sc(-c2ccccc2)nc1-c1ccc(Cl)cc1	none (no result: RXFP1 agonist)
Cc1ccc(-n2c(=O)c3c(c4cc(C)ccc4n3C)n(CC(=O)NCc3ccccc3Cl)c2=O)cc1	none (no result: KCNH2 3.1 inh, RXFP1 antag, pAkt inh, KCNH2 WT inh)
CCc1ccc(-c2ccc3nnc(SCC(=O)NCC4CCCO4)n3n2)cc1 (stereo not drawn)	none
CCn1nc(C(=O)OCC(=O)NC(C)C)c2ccccc2c1=O	none
O=[N+]([O-])c1ccc(N2CCN(C(=S)c3cccc([N+](=O)[O-])c3)CC2)cc1	KCNH2 3.1 inh -101.5
O=C(Nc1nnc(-c2cc(Cl)ccc2Cl)o1)c1ccc2c(c1)OCCO2	none (no result: KCNH2 3.1 inh, pAkt inh, KCNH2 WT inh)
CCC(c1nnc(SCC(=O)Nc2cccc(S(N)(=O)=O)c2)n1-c1ccc(OC)cc1)N(C)C (stereo not drawn)	none
CCn1ccc(C(=O)NC2=C(C#N)CCC2)n1	pAkt inh -115.0%
Cc1ccc(C(=O)NC(=S)N2CCN(c3ccc([N+](=O)[O-])cc3)CC2)cc1	none (no result: RXFP1 antag)
Cc1nccn1CC(O)COc1ccc([N+](=O)[O-])cc1 (stereo not drawn)	KCNH2 3.1 inh -97.6
Cn1nnnc1-c1cc(Br)ccc1NC(=O)c1ccccc1	RXFP1 agonist inconclusive, pAkt inh -104%
O=C(Nc1ccc(Cl)c(S(=O)(=O)N2CCCC2)c1)c1nn(CCO)c(=O)c2ccccc12	none
CCNc1nc(Oc2ccc(C(=O)OC)cc2)nc(SC)n1	none
COc1ccc(S(=O)(=O)N2CCCCCC2)cc1C(=O)N(C)CC(=O)Nc1ccc(F)cc1	none
CCC(Cc1ccccc1)NC(=O)Cn1cccc1C(=O)c1ccccc1 (stereo not drawn)	RXFP1 antag -114.3 (no result: pAkt inh)
CCOc1nc(NCCO)nc(Nc2ccccc2F)n1	none
O=C(CCN1C(=O)c2ccccc2S1(=O)=O)N1CCN(c2ccccc2F)CC1	RXFP1 antag -112
COC(=O)c1ccc(C2c3[nH]c4ccccc4c3C[C@H]3C(=O)N(C4CCN(Cc5ccccc5)CC4)CC(=O)N23)cc1 (stereo partly drawn)	KCNH2 3.1 inh -79.9
CN=Cc1sc2ccccc2c1O	none
CCc1ccc(CN2CCC(n3nccc3NC(=O)C3CCCC3)CC2)cc1	KCNH2 3.1 inh -75.1
CS(=O)(=O)N(CC(=O)NCC1CCCO1)c1cc(Cl)cc(Cl)c1 (stereo not drawn)	none
Cc1ccc(/C=C/C(=O)NC(=S)N2CCN(c3ccc(F)cc3)CC2)cc1	none
COc1ccc(C(=O)/C=C2\C(=O)Nc3ccc(Br)cc32)cc1	RXFP1 antag -75.0 (no result: RXFP1 agonist)
COc1ccc2nc(NC(=O)c3nc(S(=O)(=O)Cc4ccc(C)cc4)ncc3Cl)sc2c1	RXFP1 antag -90.6 (no result: KCNH2 3.1 inh, pAkt inh, KCNH2 WT inh)
O=C(c1ccc(C(F)(F)F)cc1)N1CCC(=O)N(C(COCc2ccc(C(F)(F)F)cc2)Cc2ccccc2)CC1 (stereo not drawn)	KCNH2 3.1 inh -112.1 (no result: RXFP1 antag)
OCCN(CCO)c1ccc(C(c2ccccc2Cl)c2ccc(N(CCO)CCO)cc2Cl)c(Cl)c1	RXFP1 antag -60.5
CN1C(=O)C(CC(=O)N2CCN(C(c3ccccc3)c3ccccc3)CC2)N(C)C1=O (stereo not drawn)	pAkt inh -115%
CCc1cc2c(CN3CCN(C)CC3)cc(=O)oc2cc1O	none
S=C(NCCCNC(=S)Nc1ccccc1)Nc1ccccc1	none
Cc1nn(Cc2ccccc2)c(C)c1C(=O)N1CCN(CC(=O)Nc2ccc(F)cc2)CC1	none
COc1ccc(-c2nnc(SCC(=O)N3CCc4ccccc4C3)o2)cc1	none (no result: pAkt inh)
